The values that follow come from PubChem BioAssay AID720700 (The Scripps Research Institute Molecular Screening Center, 2013).

The whole screen tested about 370,000 compounds, of which about 3,100 (0.84%) were called active. Many of the other results were omitted from the sample, so actives are more common in it than they were. A number with no mark means an inactive call. Rule as the data show it: active = inhibition above about 9.5%; inactive = the rest.

1-phosphatidylinositol 4,5-bisphosphate phosphodiesterase gamma-1 (Homo sapiens), sequence (P19174 whole entry, looked up): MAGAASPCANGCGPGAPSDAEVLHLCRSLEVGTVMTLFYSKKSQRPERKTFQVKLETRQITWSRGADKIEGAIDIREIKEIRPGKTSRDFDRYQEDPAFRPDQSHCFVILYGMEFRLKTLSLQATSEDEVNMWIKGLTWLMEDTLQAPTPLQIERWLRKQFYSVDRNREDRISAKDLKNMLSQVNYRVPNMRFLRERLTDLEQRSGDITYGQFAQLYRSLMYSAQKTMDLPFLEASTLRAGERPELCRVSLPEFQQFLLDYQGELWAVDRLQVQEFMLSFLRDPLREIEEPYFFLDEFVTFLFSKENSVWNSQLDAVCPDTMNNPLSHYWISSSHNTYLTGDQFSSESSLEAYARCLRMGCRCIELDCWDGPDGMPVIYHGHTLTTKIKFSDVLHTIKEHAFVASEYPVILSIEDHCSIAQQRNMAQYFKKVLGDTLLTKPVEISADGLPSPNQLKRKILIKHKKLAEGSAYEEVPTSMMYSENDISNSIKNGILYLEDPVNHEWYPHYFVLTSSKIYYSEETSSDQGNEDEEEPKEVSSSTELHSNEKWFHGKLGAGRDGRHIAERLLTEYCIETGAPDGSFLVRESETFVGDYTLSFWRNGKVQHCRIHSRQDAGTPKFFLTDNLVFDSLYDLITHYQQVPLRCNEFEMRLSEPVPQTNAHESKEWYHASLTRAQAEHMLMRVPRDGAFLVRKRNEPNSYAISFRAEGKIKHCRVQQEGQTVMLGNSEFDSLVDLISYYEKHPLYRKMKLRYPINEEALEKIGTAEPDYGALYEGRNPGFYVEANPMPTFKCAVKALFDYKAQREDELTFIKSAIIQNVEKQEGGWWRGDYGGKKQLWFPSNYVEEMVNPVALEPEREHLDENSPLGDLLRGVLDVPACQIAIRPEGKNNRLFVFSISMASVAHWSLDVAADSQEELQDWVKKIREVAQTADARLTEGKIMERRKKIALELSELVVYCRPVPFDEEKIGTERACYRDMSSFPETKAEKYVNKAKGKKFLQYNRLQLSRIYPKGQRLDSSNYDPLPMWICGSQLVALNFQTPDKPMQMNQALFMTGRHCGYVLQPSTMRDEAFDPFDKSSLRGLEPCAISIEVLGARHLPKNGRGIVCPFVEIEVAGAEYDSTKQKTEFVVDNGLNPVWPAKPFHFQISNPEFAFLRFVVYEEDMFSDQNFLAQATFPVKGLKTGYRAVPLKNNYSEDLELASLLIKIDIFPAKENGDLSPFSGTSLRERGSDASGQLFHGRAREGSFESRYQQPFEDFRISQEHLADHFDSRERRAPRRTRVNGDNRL

The assay addresses 1-phosphatidylinositol 4,5-bisphosphate phosphodiesterase gamma-1 (Homo sapiens) (UniProt P19174). Description: PLC-gamma1 enzyme inhibitors, primary screen, biochemical, fluorescence, purified enzyme (AID 720700). The following applies: purified PLC-gamma1, fluorogenic substrate, at 12.2 µM, active compounds read high.
Turning to `C(=C\c1ccccc1)/CSc1nnc(-c2cccnc2)n1Cc1ccco1`, the inhibition (commonly the change of the read-out against control, counted positive when it falls) was -1.89%. Next, `COC(=O)[C@]12C[C@H](CC(=O)NCc3ccccc3)C(=O)N(Cc3ccccc3)C1=C[C@H](COCc1ccccc1)O[C@@H]2C`: 8.06%; `CN(C)[C@H]1CCN(c2cccc3c2S(=O)(=O)N2CC[C@H](C2)O3)C1`: 1.23%.

With `CC(CCN1CCC(C(O)(c2ccccc2)c2ccccc2)CC1)Oc1ccc(Cl)cc1` (stereo not given), the inhibition is 3.75%. Regarding `Cc1[nH]c(C)c(S(=O)(=O)N2CCN(c3cccc(C(F)(F)F)c3)CC2)c1C(=O)N1CCCCC1`, the inhibition is 0.49%.

As to `Cc1ccc(NC(=S)N(Cc2ccco2)C(C)c2cccs2)cc1` (stereo not given), the inhibition was 9.84% (active). As for `O=C(NCc1ccc(Cl)cc1)C1CCCN(c2nc3ccccc3o2)C1` (stereo not given), the inhibition is 1.63%. Next, `O=C(c1cccc(N2CCCC2=O)c1)N1CCOCC1`: -4.42%; `O=C(CN1CCCCC1)Nc1ccccc1C(=O)NC1CC1`: 3.56%.

Take `CCC(C)[C@@H](C(=O)OC)N(CCc1cn(Cc2ccccc2)nn1)S(=O)(=O)c1ccccc1Br` (stereo not given in full): the inhibition is 2.53%. Next, `Cc1ccc(NC(=S)NNC(=O)CSc2nnc(SCc3ccccc3Cl)s2)cc1`: -4.17%. The value for `Cc1ccccc1NC(=O)COC(=O)c1ccc(Sc2ncn[nH]2)c([N+](=O)[O-])c1` was -0.83%; that for `O=C(C[C@H]1C(=O)N(c2ccc(F)c(F)c2)C[C@@H]1Cc1ccccc1)Nc1ccccc1` was 17.8% (active). As to `O=c1c2ccccc2c(-c2ccccc2)nn1Cc1ccccc1`, the inhibition was 12.3% (active). For `O=C(Nc1cc(F)cc(F)c1)OC1CCC12CCC(c1ccccc1)CC2` (stereo not given), the inhibition was 0%. As for `CCOc1ccc(NC(=O)[C@H](C)NC(=O)C2CC(=O)N(c3ccc(OC)cc3)C2)cc1` (stereo not given in full), the inhibition is 9.63% (active). Next, `Cc1ccc(CSc2nnc(SCC(=O)NN=Cc3cc(Br)ccc3F)s2)cc1`: 1.18%; `O=C(NCc1ccccc1Cl)c1ccc2c(=O)n(CC3CCCO3)c(=S)[nH]c2c1` (stereo not given): 2.56%; `O=c1ccc2c(-c3ccccc3S(=O)(=O)O)c3ccc(O)c(O)c3oc-2c1O`: 25.2% (active). Take `COc1ccc(C2C(C(C)=O)=C(O)C(=O)N2c2nccs2)cc1` (stereo not given): the inhibition was -25.2%. The value for `CC1=NCCN1S(=O)(=O)c1cccc([N+](=O)[O-])c1` was -1.13%.

On to `Cc1ccc(-n2c(SCC(=O)Nc3cccc4ccccc34)nnc2-c2ccco2)cc1`, for which the inhibition was 0.45%. Next, `O=C(CSc1nnc(-c2ccccn2)n1-c1ccc(Cl)cc1)Nc1ccccc1-c1ccccc1`: 0.96%. Next, `CCc1c(C)nc(N2CCN(Cc3ccccc3)CC2)[nH]c1=O`: -1.09%; `COc1ccc(CC(N)c2csc(NC(=O)Nc3ccc(C(C)C)cc3)n2)cc1` (stereo not given): 2.68%. Next, `O=C1N[C@H](Cc2c[nH]c3ccccc23)COC(=O)[C@H](Cc2ccc(F)cc2)C/C=C\C[C@H]1CC(=O)N(CCO)Cc1ccccc1`: 1.6%; `Fc1ccccc1C(c1nnnn1Cc1ccc2c(c1)OCO2)N1CCN(Cc2ccccc2)CC1` (stereo not given): 0.65%. `Cc1ccc(C)c(N2CCN(S(=O)(=O)c3c(C)[nH]c(C)c3C(=O)N3CCCC3)CC2)c1`: the inhibition is 17% (active). The value for `CC(C)CNc1cccc2c1S(=O)(=O)N(Cc1cn(Cc3ccc(Cl)cc3)nn1)Cc1ccccc1O2` was -48.8%.

Turning to `CN(C)c1ccc(/C=C2\NC(=S)N(Cc3ccccc3)C2=O)cc1`, the inhibition was -48.2%.

For `Cc1ccccc1C(=O)Nc1ccccc1Sc1ccccc1`, the inhibition was 10.7% (active). The value for `O=C(CSc1ncn[nH]1)Nc1nsc(-c2ccccc2)n1` was -3.65%; that for `O=C(c1ccccc1)c1ccc(-c2ccccc2C(=O)NC2CCCCN(Cc3ccc(Cl)cc3)C2=O)cc1` (stereo not given) was 1.5%; that for `NC(=O)C1CCN(C(=O)c2ccc3c(=O)n(Cc4cccc(Br)c4)c(=S)[nH]c3c2)CC1` was 4.14%. Next, `CC(C)CCSc1ncnc2c1oc1nc3c(cc12)COC(C)(C)C3`: 10.6% (active); `COC(=O)[C@]12C[C@H](CC(=O)NCc3ccccc3)C(=O)N(CCc3ccc(OC)c(OC)c3)C1=C[C@H](C(C)(C)C)O[C@@H]2C`: 1.65%. The value for `O=C(CN1CCOCC1)Nc1c(Cl)cc(Cl)cc1Cl` was 0.95%; that for `COc1ccc(/C=C2\CC3(OC(C)=O)CCCN2C3)cc1` (stereo not given) was 0.44%; that for `CC(C)(C)c1ccc(CSc2nnc(-c3cccs3)o2)cc1` was 0.5%. Consider `COC(=O)[C@]1(S(=O)(=O)c2ccccc2)C[C@@H]2ON=C(c3ccc(OC)cc3)[C@@H]2C1`, for which the inhibition is -2.22%. Next, `C=CCOc1ccccc1/C=N/NC(=O)Cc1ccccc1`: 13.9% (active). Regarding `Cc1sc2nc(SCC(=O)c3ccc(O)c(O)c3)n(Cc3ccco3)c(=O)c2c1C`, the inhibition was 4.7%. As for `O=C(NCC12CC3CC(C1)CC(CNC(=O)N1CCCC1)(C3)C2)N1CCCC1`, the inhibition was -0.47%. Next, `O=C(/C=C/c1c(Cl)cccc1Cl)NCc1ccccc1`: 3.49%. Next, `O=C(COC(=O)Cc1ccccc1F)NCCc1ccccc1`: -0.55%; `CCN(CC)Cc1csc2ccc(Br)cc12`: 9.63% (active). As for `O=C(Nc1ccc(C(F)(F)F)cc1)c1cccc(-n2cnnn2)c1`, the inhibition was -2.72%.

As to `Nc1nc(NCC(=O)O)nc(N2CCCCCC2)c1[N+](=O)[O-]`, the inhibition was 9.71% (active). Next, `CS(=O)(=O)N(CC(O)Cn1c2ccccc2c2ccccc21)c1cccc2ccccc12` (stereo not given): -10.8%; `O=C(NCc1ccccc1)[C@H]1CCCN1C(=O)[C@H]1CCCN1C(=O)c1cc(F)cc(F)c1`: 0.04%. The value for `C=C(C)C#CC(Cc1ccccc1)NCC1CC1` (stereo not given) was 0.45%; that for `CN(C)/C=C/c1c(C#N)c(=O)ncn1Cc1ccccc1` was 2.62%; that for `COc1ccc(CNC(=O)COC(=O)CCS(=O)(=O)c2ccc(C)cc2)cc1OC` was 0.41%. The value for `Cc1cc(C)cc(N(CC(=O)NCCSCc2ccco2)S(C)(=O)=O)c1` was 2.48%; that for `O=C(Nc1ccc(Br)cc1)C1CCC(=O)N1Cc1ccccc1Cl` (stereo not given) was 9.91% (active). For `C=CCN(C(=O)[C@@H](CCCC)[C@@H](O)c1ccc(Cl)cc1)c1ccccc1`, the inhibition was -0.11%. Turning to `O=C(OC12CCCN(C1)/C(=C/c1ccccc1)C2)c1ccco1` (stereo not given), the inhibition was 6.33%. Next, `CN(C)Cc1cn(-c2ccc(-c3noc4c3C(=O)N(CC(=O)N3CCOCC3)CC4)cc2)nn1`: -16.7%; `CCCC[C@H](C(=O)N(CC)c1ccccc1)[C@@H](O)c1ccc2ccccc2c1`: 2.96%; `Cc1ccccc1CN1CCCCC(NC(=O)c2cccc(C#N)c2)C1=O` (stereo not given): -2.09%. Next, `CC(C)CSc1nnc(-c2cccnc2)n1Cc1ccccc1`: 0.54%. The value for `CCOc1ccccc1NC(=O)C12CC3CC(C1)CC(c1ccc(C)cc1)(C3)C2` was 0.03%; that for `CN(CC(=O)NC1CCCCC1)S(=O)(=O)c1ccc(Br)s1` was 10.4% (active). On to `COc1ccc(Cn2cc(CN3[C@@H](CC(C)C)COc4cc(Br)ccc4S3(=O)=O)nn2)cc1`, for which the inhibition was 3.87%. Regarding `CC(C)N1CCCCC(NC(=O)c2ccc3ccccc3c2)C1=O` (stereo not given), the inhibition was -1.22%. The value for `O=C1CC(c2ccc3c(c2)OCO3)N=C2N(CC3CC3)C/C(=C/c3ccccc3)N12` (stereo not given) was -5.26%; that for `O=S(=O)(c1ccc(F)cc1)N1CCN(C(=S)NC2CCCC2)CC1` was 10.9% (active). The value for `CCC1S/C(=N/N=C/c2ccco2)NC1=O` (stereo not given) was 10.6% (active); that for `COc1ccc(S(=O)(=O)N2CCC(C(=O)NCCC(=O)Nc3ccccc3OC)CC2)cc1` was 0.77%; that for `COc1ccc(OC)c(C(=O)c2coc3ccc(O)c(CN4CCOCC4)c23)c1` was -8.55%. Next, `O=C(NC1CCC1)c1ccc(C#CC2CC2)cn1`: -0.59%; `C=CC1=C(C(=O)O)N2C(=O)[C@@H](NC(=O)/C(=N/OCC(=O)O)c3csc(N)n3)[C@H]2SC1`: 22.2% (active); `Cc1ccccc1NC(=O)Cn1nnc(-c2ccccc2F)n1`: 0.94%.

Regarding `C=CCNc1nc(N)c([N+](=O)[O-])c(NC2CCCCC2)n1`, the inhibition is 4.77%.

For `CN(C)/C=C(/C(=O)c1ccc(Cl)cc1)S(=O)(=O)c1ccccc1`, the inhibition was 11.6% (active).

As for `CCOC(=O)N1CCN(C(=O)C[C@@H]2C(=O)N(CCc3ccc(Cl)cc3)C3=CCCC[C@]32C(=O)OCC)CC1`, the inhibition is 2.91%. The value for `Cc1ccc(S(=O)(=O)N2CCCCC2)cc1NC(=O)CCNC(=O)c1ccccc1` was 11.6% (active); that for `COc1ccc(C(C)=O)cc1COC(=O)Cn1cnc2ccccc2c1=O` was 5.51%. Next, `Cc1cccc(NC(=O)N2CCCCCC2)c1C`: 0.02%.

Turning to `C=CCOC/C=C/C#CCN(CC=C)Cc1ccc(OC)cc1OC`, the inhibition is 2.05%. The value for `COc1ccc(CN2C(=O)N3Cc4cc(OC)ccc4C3CS2(=O)=O)cc1` (stereo not given) was 0.38%. Next, `c1coc(CCNc2ncnc3ccc(-c4ccc5c(c4)OCO5)cc23)c1`: -114%; `CC(C)Oc1ccc(CC(=O)NNC(=S)Nc2ccc(Br)cc2)cc1`: 9.8% (active). As to `CN(CC(=O)NC1CCN(Cc2ccccc2)CC1)S(=O)(=O)c1ccc(Cl)s1`, the inhibition was 6.37%. Next, `Cc1ccc(Cn2cc(CN3[C@@H](C)COc4cc(Br)ccc4S3(=O)=O)nn2)cc1`: 0.13%.
